35 molecules from ChEMBL document CHEMBL3433997, “St. Jude Leishmania screening dataset” (2016) can be followed below.

Holding throughout (format): functional
The target in assay [1] is Solute carrier family 2, facilitated glucose transporter member 1 (Homo sapiens) (UniProt P11166). Nature of the assay: ST_JUDE_LEISH: Cytotoxicity at 2uM final concentration against transgenic Leishmania Mexicana promastigotes LmGLUT1 that are glucose transport deficient and complemented with the human glucose transporter GLUT1. Activity is measured by DNA content using SYBR green in vitro.
Sequence of Solute carrier family 2, facilitated glucose transporter member 1 (Homo sapiens) (P11166 whole entry): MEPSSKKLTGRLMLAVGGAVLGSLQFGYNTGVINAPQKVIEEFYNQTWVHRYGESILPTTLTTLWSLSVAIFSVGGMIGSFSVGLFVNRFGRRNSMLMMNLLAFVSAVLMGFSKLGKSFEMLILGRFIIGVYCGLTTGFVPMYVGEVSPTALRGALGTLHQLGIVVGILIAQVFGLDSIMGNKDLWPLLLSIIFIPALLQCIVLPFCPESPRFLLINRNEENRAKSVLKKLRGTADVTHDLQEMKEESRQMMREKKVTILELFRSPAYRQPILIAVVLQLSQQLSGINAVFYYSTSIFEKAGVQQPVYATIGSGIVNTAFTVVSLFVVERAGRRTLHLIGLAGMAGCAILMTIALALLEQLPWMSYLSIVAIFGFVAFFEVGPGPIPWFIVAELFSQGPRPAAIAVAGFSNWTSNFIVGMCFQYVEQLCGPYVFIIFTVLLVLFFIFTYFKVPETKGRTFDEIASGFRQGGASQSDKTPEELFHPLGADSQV

Assay [2] concerns the target Hexose transporter 1 (Plasmodium falciparum) (UniProt O97467). Nature of the assay: ST_JUDE_LEISH: Cytotoxicity at 2uM final concentration against transgenic Leishmania Mexicana promastigotes LmPfHT that are glucose transport deficient and complemented with the Plasmodium falciparum hexose transporter. Activity is measured by DNA content using SYBR green in vitro.
The target of assay [3] is Glucose transporter (Leishmania mexicana) (UniProt O61059). Kind of assay: ST_JUDE_LEISH: Cytotoxicity at 2uM final concentration against transgenic Leishmania Mexicana promastigotes LmGT2 that are glucose transport deficient and complemented with the L. Mexicana glucose transporter 2. Activity is measured by DNA content using SYBR green in vitro.

Molecules are shown by their SMILES.

By inhibition is commonly meant the relative decrease from the control value, in per cent. Take `CC(C)(C)Cn1cc(-c2ccc(C(=O)NCCc3ccc(S(C)(=O)=O)cc3)cc2)c(N)n1.CC(C)(C)Cn1ncc(-c2ccc(C(=O)NCCc3ccc(S(C)(=O)=O)cc3)cc2)c1N`: the results for the inhibition in assay [1], in assay [2] and in assay [3] were 0.21%, 1.16% and 2.93%, respectively.

Turning to `CCCCSc1nc2c(c(=O)n1Cc1ccco1)C1(CCCCC1)Cc1ccccc1-2`, the inhibition in assay [1] is 0.71%; in assay [2], 1.36%; in assay [3], 1.89%.

With `CCc1ccc(O)c(-c2cc(C(=O)Nc3ccc(OC)c(Cl)c3)[nH]n2)c1`, the inhibition in assay [1] is 0.23%; in assay [2], 0.3%; in assay [3], -7%.

`Fc1ccccc1CNc1ncc(-c2ccsc2)c(-c2nccs2)n1`: the inhibition was -0.99% in assay [1], 0.2% in assay [2] and -3% in assay [3].

As to `COc1ccccc1CCNc1nc(C)cc(N[C@@H](Cc2ccccc2)C(=O)NCc2cccs2)n1`, the inhibition amounted to 2.42% in assay [1], 2.49% in assay [2] and 0.42% in assay [3].

`CCOC(=O)c1ccc(NC(=O)N[C@@H](Cc2ccccc2)C(=O)NC2CCN(Cc3ccc(OCCCN(C)C)cc3)C2)cc1` (stereo not given in full): the inhibition is -0.91% in assay [1], 0.74% in assay [2] and 0.98% in assay [3].

For the molecule `CCOC(=O)CN1Cc2cc(NCc3ccc4ccc5nc(C)[nH]c(=O)c5c4c3)ccc2C1=O`, the inhibition in assay [1] was 0.55%; in assay [2], 1.98%; in assay [3], -0.88%.

Turning to `CCC(C)NS(=O)(=O)c1ccc2nc(Nc3ccc(C)c(Cl)c3)n(C(C)C(C)C)c2c1` (stereo not given), the inhibition in assay [1] is 2.38%; in assay [2], 2.08%; in assay [3] it was 1.6%.

Regarding `Cc1cccc2nc(-c3ccc(-c4cccc(NC(=O)c5ccncc5)c4)cc3)[nH]c12`, the results for the inhibition in assay [1], in assay [2] and in assay [3] were 0.03%, -0.47% and 1.08%, respectively.

Regarding `O=C(Nc1cccc(OC2CCN(Cc3ccccc3)CC2)c1)c1ccc([N+](=O)[O-])cc1`, the values for the inhibition in assay [1], in assay [2] and in assay [3] were 4.89%, 4.94% and 4.55%, respectively.

As to `CN1CCC(Oc2ccc(CN3CC[C@H](NC(=O)c4cccc(C#N)c4)C3)c3ccccc23)C1` (stereo not given in full), the figures for the inhibition in assay [1], in assay [2] and in assay [3] were -0.8%, 1.42% and 2.12%, respectively.

Consider `CCNc1cc(C)nc(Nc2ccc(NC(=O)c3ccccc3)cc2)n1`, for which the results for the inhibition in assay [1], in assay [2] and in assay [3] were 6.94%, 4.8% and 3.79%, respectively.

As to `O=C(N[C@@H](CC1CCCCC1)C(=O)NCCN1CCCC1)c1ccc(O)c(-c2ccc(Cl)c(Cl)c2)c1`, the inhibition in assay [1] turned out to be 0.12%; in assay [2], 0.41%; in assay [3] it was 0.58%.

Consider `CC(C)n1ncc2c3c(N)nc(N)nc3ccc21`, for which the inhibition in assay [1] came to 1.85%; in assay [2], 1.69%; in assay [3], 2.51%.

On to `O=C(NCC1CCN(Cc2ccsc2)C1)c1cc(-c2cccc(C(F)(F)F)c2)cs1` (stereo not given), for which the values for the inhibition in assay [1], in assay [2] and in assay [3] were 1.96%, 0.91% and 3.66%, respectively.

Take `COc1ccc(CC(=O)Nc2ccc(Nc3nc(C)cc(N4CCCC4)n3)cc2)cc1`: the inhibition in assay [1] was found to be 46%; in assay [2], 51.5%; in assay [3], 16.1%.

Turning to `CN(C)Cc1cccc(-c2ccc(NC(=O)c3ccc4c(=O)n(Cc5ccoc5)cnc4c3)cc2)c1`, the results for the inhibition in assay [1], in assay [2] and in assay [3] were 63.7%, 54.6% and 24.1%, respectively.

As for `C=CCNc1cc(-c2ccccn2)nc(-c2ccccn2)n1`, the values for the inhibition in assay [1], in assay [2] and in assay [3] were 31.9%, 9.08% and 6.05%, respectively.

Consider `Nc1cccc(CNCc2cccc(-c3cccc(-c4nc5cc(C(F)(F)F)ccc5[nH]4)c3)c2)c1`, for which the inhibition in assay [1] was 1.23%; in assay [2] it was -0.22%; in assay [3] it was 1.43%.

For the molecule `CC(C)(C)c1nn(-c2ccccc2)c2[nH]c(=O)c(CNC3CCCC3)cc12`, the figures for the inhibition in assay [1], in assay [2] and in assay [3] were 3.76%, 1.66% and 2.65%, respectively.

Consider `CCN(CC)c1ccc(-c2nc3cc(Cl)cnc3[nH]2)cc1`, for which the inhibition in assay [1] came to 5.04%; in assay [2], 5.32%; in assay [3], 3.88%.

For `c1ccc2c(c1)ncn2-c1ccnc(Nc2ccncc2)n1`, the inhibition in assay [1] worked out at 6.4%; in assay [2] it was 6.42%; in assay [3], 6.75%.

Take `O=C(Nc1ccc(OC(F)(F)F)cc1)NC1CCN(c2ccnc3ccccc23)C1` (stereo not given): the results for the inhibition in assay [1], in assay [2] and in assay [3] were 3.08%, 2.41% and 3.12%, respectively.

Consider `CC(C)NCC(O)Cn1c2ccc(Br)cc2c2cc(Br)ccc21` (stereo not given), for which the figures for the inhibition in assay [1], in assay [2] and in assay [3] were 0.74%, 0.92% and 0.36%, respectively.

As for `O=C(/C=C/c1ccc(Cl)c(Cl)c1)NCCCCCN1CCC(n2c(=O)[nH]c3ccccc32)CC1`, the inhibition in assay [1] stood at 8.14%; in assay [2] it was 7.32%; in assay [3], 7.73%.

For the molecule `CC(C)(C)c1ccc(CNC(=O)c2cc(CNC3CCNCC3)ccc2O)cc1`, the figures for the inhibition in assay [1], in assay [2] and in assay [3] were 1.45%, 1.01% and 0.22%, respectively.

In the case of `C=C[C@]1(C)C[C@@H](OC(=O)c2n[nH]c3ccccc3c2=O)[C@]2(C)[C@H](C)CC[C@]3(CCC(=O)[C@H]32)[C@@H](C)[C@@H]1O`, the inhibition in assay [1] was 5.34%; in assay [2], 0.28%; in assay [3], -0.71%.

For the molecule `O=C(CSc1nc(-c2ccccc2Cl)ns1)Nc1cccc(Cl)c1`, the values for the inhibition in assay [1], in assay [2] and in assay [3] were 1.59%, 1.79% and 0.35%, respectively.

For the molecule `Cn1nc(C(F)(F)F)c(-c2ccc(F)cc2)c1NC(=O)Nc1ccc(F)cc1`, the figures for the inhibition in assay [1], in assay [2] and in assay [3] were 3.38%, 4.67% and 4.05%, respectively.

As to `CC1CN(c2ccc(NC(=O)c3ccsc3)cc2C(=O)N2CCN(Cc3ccc(C(C)(C)C)cc3)CC2)CC(C)O1` (stereo not given), the inhibition in assay [1] is -1.24%; in assay [2], 1.1%; in assay [3], 0.3%.

With `Cc1cccc(CC(=N)NCCCCCCNC(=N)Cc2cccc(C)c2)c1`, the inhibition is 0.27% in assay [1], 0.31% in assay [2] and -2.06% in assay [3].

As for `CC1CN(c2ccc(NC(=O)c3ccc(F)cc3)cc2)CCN1Cc1cccc(F)c1` (stereo not given), the inhibition in assay [1] amounted to 3.88%; in assay [2] it was 2.84%; in assay [3], 4.01%.

In the case of `CCn1c(Cc2ccccc2)nnc1SCC(=O)N1c2ccccc2Sc2ccccc21`, the inhibition in assay [1] turned out to be 4.01%; in assay [2] it was 3.52%; in assay [3] it was 2.39%.

As to `COc1ccc(C2(CNCC(O)c3cccc([N+](=O)[O-])c3)CCCCC2)cc1OC` (stereo not given), the values for the inhibition in assay [1], in assay [2] and in assay [3] were 1.34%, 2.95% and 0.33%, respectively.

As for `O=C(CSc1nnc(O)n1Cc1ccccc1)Nc1ccccc1-c1ccccc1`, the inhibition in assay [1] stood at 5.26%; in assay [2] it was 6.12%; in assay [3] it was 5.02%.
